# Results: PubChem BioAssay AID1159580 (chemical genetic matrix, 2015)
# Hit rate of the full screen: of about 5,500 compounds, about 2,000 (36%) were called active. Another 18% or so got no clear call; they are omitted. Some of the results follow. A number with no mark means an inactive call. Cut-off read from the data, not from the text of the source: active = normalized growth mostly below about 0.91 (no sharp cut-off); inconclusive = no clear call, values can overlap the other calls; inactive = mostly above about 0.92.
# Assay: chemical genetic growth profiling, strain panel (AID 1159580);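 note: tested at 20 µM; growth read once vehicle control cultures reached saturation at 30 °C; 1 = growth at the plate median or of vehicle wells; lower values mean less growth of the strain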
# Conditions: growth OD
# [1] = S. cerevisiae deletion strains, locus YGR078C, strain PAC10, active compounds read low
# [2] = S. cerevisiae deletion strains, locus YNL153C, strain GIM3, active compounds read low
# [3] = S. cerevisiae deletion strains, locus YAL013W, strain DEP1, active compounds read low
# [4] = S. cerevisiae deletion strains, locus YBR229C, strain ROT2, active compounds read low
# [5] = S. cerevisiae deletion strains, locus YDL101C, strain DUN1, active compounds read low
# [6] = S. cerevisiae deletion strains, locus YDR150W, strain NUM1, active compounds read low
# [7] = S. cerevisiae deletion strains, locus YEL061C, strain CIN8, active compounds read low
# [8] = S. cerevisiae deletion strains, locus YHR030C, strain SLT2, active compounds read low
# [9] = S. cerevisiae deletion strains, locus YHR087W, strain rtc3, active compounds read low
# [10] = S. cerevisiae deletion strains, locus YJR043C, strain POL32, active compounds read low
# [11] = S. cerevisiae deletion strains, locus YJR075W, strain HOC1, active compounds read low
# [12] = S. cerevisiae deletion strains, locus YLR039C, strain RIC1, active compounds read low
# [13] = S. cerevisiae deletion strains, locus YLR058C, strain SHM2 (second series), active compounds read low
# [14] = S. cerevisiae deletion strains, locus YLR085C, strain ARP6, active compounds read low
# [15] = S. cerevisiae deletion strains, locus YLR262C, strain YPT6, active compounds read low
# [16] = S. cerevisiae deletion strains, locus YML094W, strain GIM5, active compounds read low
# [17] = S. cerevisiae deletion strains, locus YMR219W, strain ESC1, active compounds read low
# [18] = S. cerevisiae deletion strains, locus YMR263W, strain SAP30, active compounds read low
# [19] = S. cerevisiae deletion strains, locus YNL298W, strain CLA4 (second series), active compounds read low
# [20] = S. cerevisiae deletion strains, locus YNL322C, strain KRE1, active compounds read low
# [21] = S. cerevisiae deletion strains, locus YNR030W, strain Alg12, active compounds read low
# [22] = S. cerevisiae deletion strains, locus YPL055C, strain LGE1, active compounds read low
# [23] = S. cerevisiae deletion strains, locus YPL241C, strain CIN2, active compounds read low
# [24] = S. cerevisiae deletion strains, locus YPR135W, strain CTF4, active compounds read low
compound,measurement,setting,value
COc1cc([C@@H]2c3cc4c(cc3[C@H](O)C3COC(=O)[C@@H]32)OCO4)cc(OC)c1OC (stereo not given in full),normalized growth,"S. cerevisiae deletion strains, locus YAL040C, strain CLN3, active compounds read low",1.06
same,normalized growth,"S. cerevisiae deletion strains, locus YCL061C, strain MRC1 (second series), active compounds read low",0.999
same,normalized growth,"S. cerevisiae deletion strains, locus YDR363W, strain ESC2, active compounds read low",1
same,normalized growth,"S. cerevisiae deletion strains, locus YER002W, strain NOP16, active compounds read low",1.02
same,normalized growth,[1],1.02
same,normalized growth,[2],1.04
same,normalized growth,"S. cerevisiae deletion strains, locus YNL175C, strain NOP13, active compounds read low",1.02
same,normalized growth,"S. cerevisiae deletion strains, locus YNL197C, strain WHI3, active compounds read low",1
same,normalized growth,"S. cerevisiae deletion strains, locus YNL224C, strain SQS1, active compounds read low",1
same,normalized growth,"S. cerevisiae deletion strains, locus YOR083W, strain WHI5 (second series), active compounds read low",1
C/C(=N/O)c1ccn(S(=O)(=O)c2ccc(Cl)cc2)c1,normalized growth,[3],0.998
same,normalized growth,[4],1.02
same,normalized growth,"S. cerevisiae deletion strains, locus YCL061C, strain MRC1, active compounds read low",1.05
same,normalized growth,[5],1.03
same,normalized growth,"S. cerevisiae deletion strains, locus YDL134C, strain PPH21, active compounds read low",1
same,normalized growth,[6],0.891
same,normalized growth,[7],0.983
same,normalized growth,[1],1.01
same,normalized growth,[8],1.02
same,normalized growth,[9],0.992
same,normalized growth,[10],1.05
same,normalized growth,[11],1.02
same,normalized growth,"S. cerevisiae deletion strains, locus YKL190W, strain CNB1, active compounds read low",0.995
same,normalized growth,[12],1.04
same,normalized growth,[13],0.978
same,normalized growth,[14],0.99
same,normalized growth,[15],1.04
same,normalized growth,[16],1.02
same,normalized growth,[17],0.996
same,normalized growth,[18],0.998
same,normalized growth,"S. cerevisiae deletion strains, locus YNL128W, strain TEP1, active compounds read low",1
same,normalized growth,[2],1.05
same,normalized growth,[19],1.02
same,normalized growth,[20],0.983
same,normalized growth,[21],1
same,normalized growth,[22],0.989
same,normalized growth,[23],1
same,normalized growth,[24],1.06
same,normalized growth,"S. cerevisiae strains, strain wild type, active compounds read low",1.01
CC(=N/O)/C(C)=C/c1ccc(Cl)cc1,normalized growth,[3],0.8 (active)
same,normalized growth,[4],0.822 (active)
same,normalized growth,[5],0.835 (active)
same,normalized growth,[6],0.847
same,normalized growth,[7],0.648 (active)
same,normalized growth,[1],0.752 (active)
same,normalized growth,"S. cerevisiae deletion strains, locus YGR229C, strain SMI1, active compounds read low",0.898 (active)
same,normalized growth,[8],0.165 (active)
same,normalized growth,[9],0.785 (active)
same,normalized growth,[10],0.824 (active)
same,normalized growth,[11],0.521 (active)
same,normalized growth,[12],0.327 (active)
same,normalized growth,[13],0.848 (active)
same,normalized growth,[14],0.164 (active)
same,normalized growth,[15],0.311 (active)
same,normalized growth,[16],0.712 (active)
same,normalized growth,[17],0.855 (active)
same,normalized growth,[18],0.837 (active)
same,normalized growth,[2],0.852 (active)
same,normalized growth,[19],0.441 (active)
same,normalized growth,[20],0.885 (active)
same,normalized growth,[21],0.555 (active)
same,normalized growth,"S. cerevisiae deletion strains, locus YOL006C, strain TOP1, active compounds read low",0.305 (active)
same,normalized growth,[22],0.56 (active)
same,normalized growth,[23],0.502 (active)
same,normalized growth,[24],0.231 (active)
